This is an account of results in ChEMBL document CHEMBL3988442, “University of Dundee, Small-Polar-MMV Screening Library” (2021).

In experiment [1] the target is T1, Aspartate--tRNA(Asp/Asn) ligase (Mycobacterium tuberculosis (strain ATCC 25618 / H37Rv)) (UniProt P9WFW3). Further: in the data most compounds retested in dose-response had high values.
T1 sequence (whole entry): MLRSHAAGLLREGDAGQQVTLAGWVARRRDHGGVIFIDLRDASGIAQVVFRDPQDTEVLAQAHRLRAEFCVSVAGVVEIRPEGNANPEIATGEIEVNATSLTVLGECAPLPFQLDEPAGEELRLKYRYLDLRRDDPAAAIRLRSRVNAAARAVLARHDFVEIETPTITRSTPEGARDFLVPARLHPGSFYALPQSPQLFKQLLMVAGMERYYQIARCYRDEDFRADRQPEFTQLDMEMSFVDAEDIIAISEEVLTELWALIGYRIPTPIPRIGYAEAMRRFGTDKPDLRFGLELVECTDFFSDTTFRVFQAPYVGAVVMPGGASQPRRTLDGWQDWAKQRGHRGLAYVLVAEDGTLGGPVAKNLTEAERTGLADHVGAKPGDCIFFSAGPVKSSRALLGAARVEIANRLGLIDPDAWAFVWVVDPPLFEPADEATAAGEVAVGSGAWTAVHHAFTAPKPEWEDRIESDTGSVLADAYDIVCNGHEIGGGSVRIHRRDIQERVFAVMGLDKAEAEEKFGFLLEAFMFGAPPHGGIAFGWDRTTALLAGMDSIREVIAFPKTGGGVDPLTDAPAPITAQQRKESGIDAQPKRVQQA
As to the kind of experiment: Assay for Asp RNA synthetase-1 from Mycobacterium tuberculosis. More on the design: scale not given: direction of the effect not stated beside the values. It is filed as functional. As to conditions: 30 µM.

Experiment [2] concerns the target Shiga toxin 2 (Escherichia coli O157:H7) (UniProt P09385+P09386). Kind of experiment: E. coli 0.157:H7 Shiga Toxin SOP - stx2 screening assay. More on the design: scale not given: direction of the effect not stated beside the values. As to conditions: 30 µM. It is filed as functional.

As for `CCn1ccnc1CN1CCN(CCOc2ccccc2OC)CC1`, the Percent Effect in experiment [1] is -3.95%; in experiment [2], -17.6%.

On to `CO[C@H]1CO[C@@]2(CCCN(C(=O)C3=CCCCC3)C2)C1`, for which the Percent Effect is 8.41% in experiment [1] and -11.8% in experiment [2].

In the case of `CCc1ccc(O)c(C(=O)NC2CCN(C(=O)OC)CC2)c1`, the Percent Effect in experiment [1] was -2.88%; in experiment [2], -48.7%.

For `Cn1cnnc1C1CCCN(C(=O)c2cnc3ccccc3n2)C1` (configuration not stated), the Percent Effect in experiment [1] is -1.76%; in experiment [2] it was 36.5%.

Regarding `CN(CC(=O)Nc1ccc(Br)cn1)C(=O)Cc1ccc(O)cc1`, the Percent Effect in experiment [1] was -5.92%; in experiment [2] it was 17.8%.

For the compound `Cc1nc(C)n(CC2CN(CC(=O)Nc3nccs3)CCO2)n1` (configuration not stated), the Percent Effect is -3.2% in experiment [1] and 0.609% in experiment [2].

Turning to `CC(C)(C)n1ncc2c1NC(=O)CC2c1ccccc1` (configuration not stated), the results for the Percent Effect in experiment [1] and in experiment [2] were -5% and 22%, respectively.

In the case of `CCN(Cc1ccc2c(c1)OCO2)C(=O)CCc1c(C)nc(C)[nH]c1=O`, the Percent Effect is -2.63% in experiment [1] and 29.9% in experiment [2].

For `c1cnn(CC2CN(c3ncnc4sccc34)CCO2)c1` (configuration not stated), the Percent Effect is 2.38% in experiment [1] and -6.78% in experiment [2].

For `CC(C)N(C)C(=O)C1=NOC2(CCN(C(=O)c3ccccn3)C2)C1` (configuration not stated), the Percent Effect turned out to be 2.07% in experiment [1] and 3% in experiment [2].

As for `O=C(NCCCN1CCCC1)c1n[nH]c(=O)c2ccccc12`, the Percent Effect was -3.43% in experiment [1] and -6.83% in experiment [2].

As to `O=C1CC[C@H]2[C@H](CCN2C(=O)C2CCOCC2)N1Cc1ccncc1`, the Percent Effect in experiment [1] is -6.47%; in experiment [2], -35.2%.

Regarding `CC(C)n1ncc2c1NC(=O)CSC2C(C)(C)C` (configuration not stated), the Percent Effect is -2.73% in experiment [1] and -13.8% in experiment [2].

As to `CCN1CCOC(CNCc2ccccn2)C1` (configuration not stated), the Percent Effect is 1.04% in experiment [1] and 12.2% in experiment [2].

With `O=S(=O)(Nc1cnn(C2CCOCC2)c1)c1ccc(F)c(F)c1`, the Percent Effect in experiment [1] worked out at 3.75%; in experiment [2], 1.76%.

`Cc1nc(CN2C(=O)COC3(CCN(Cc4nccs4)CC3)C2C)cs1` (configuration not stated): the Percent Effect in experiment [1] was -2.21%; in experiment [2], -29.4%.

`CC(C)(C)C(=O)NCCC(=O)NS(=O)(=O)c1ccc2c(c1)OCCO2`: the figures for the Percent Effect in experiment [1] and in experiment [2] were -10.1% and 0.645%, respectively.

Consider `COc1c(C)cnc(CN2CCC(C(=O)N(C)C)CC2)c1C`, for which the Percent Effect is -0.91% in experiment [1] and 10.2% in experiment [2].

In the case of `CCOCC(O)CN1CCN(C(=O)CC(C)(C)C)CC1` (configuration not stated), the Percent Effect was -3.73% in experiment [1] and 14.9% in experiment [2].

In the case of `CN1CCN(c2nc(O)c3c(-c4ccccn4)ccnc3n2)CC1`, the Percent Effect was -3.26% in experiment [1] and 7.03% in experiment [2].

As to `CCc1nc(C2CCCN2CCn2cncn2)no1` (configuration not stated), the Percent Effect is 0.0232% in experiment [1] and -0.231% in experiment [2].

Consider `CCOc1cc(CN(C)CCOC)ccc1OC(F)F`, for which the Percent Effect was -3.33% in experiment [1] and -67.7% in experiment [2].

`CC1Cc2ccccc2N1Cc1occc1C(=O)OCC(N)=O` (configuration not stated): the results for the Percent Effect in experiment [1] and in experiment [2] were -3.97% and -1.38%, respectively.

As for `c1cncc(OCc2nnn3c2CN(Cc2ccsc2)CCC3)c1`, the Percent Effect in experiment [1] is -0.204%; in experiment [2], -23%.

For `CC(C)NC(=O)C1CN(C(=O)c2ccco2)CC12CCOCC2` (configuration not stated), the results for the Percent Effect in experiment [1] and in experiment [2] were 9.32% and 1.11%, respectively.

Consider `Cc1nn(C)c(N2CCOCC2)c1CNCc1ccc(Cl)s1`, for which the Percent Effect in experiment [1] was 5.1%; in experiment [2] it was 27.1%.

In the case of `Cc1ccc(NC(=O)C2CSCN2C(=O)c2cnccn2)c(C)c1` (configuration not stated), the Percent Effect is 1.01% in experiment [1] and -39.3% in experiment [2].

In the case of `Cn1cc(CC(=O)N2CCC(Nc3cccnn3)CC2)c2ccccc21`, the Percent Effect in experiment [1] is 2.29%; in experiment [2], -25.9%.

For `Cc1nc(C2CCCN2CCCNS(C)(=O)=O)no1` (configuration not stated), the Percent Effect in experiment [1] is -0.167%; in experiment [2] it was 23.5%.

Take `Cc1nc(C2CCCN(C(=O)CCCn3cccn3)C2)no1` (configuration not stated): the values for the Percent Effect in experiment [1] and in experiment [2] were -5.28% and -27.3%, respectively.

As for `O=C(c1ccc[nH]1)N1CCCC(c2cc(C(F)(F)F)[nH]n2)C1` (configuration not stated), the Percent Effect amounted to 3.68% in experiment [1] and 36.4% in experiment [2].

Consider `CCOc1cc(/C=C/c2ncc(C(=O)O)s2)cc(Cl)c1OC`, for which the Percent Effect is -1.24% in experiment [1] and -0.531% in experiment [2].

On to `CCN(Cc1ccc(OC)c(F)c1)C(=O)c1ccc(C)[nH]c1=O`, for which the Percent Effect in experiment [1] was -0.589%; in experiment [2], 30.6%.

Regarding `O=C(c1ccncc1)N1CCCC2(COCCN(c3ccccc3)C2)C1` (configuration not stated), the Percent Effect was 2.82% in experiment [1] and -1.46% in experiment [2].

With `Cc1ncsc1C(=O)NCCOc1ncc(Cl)cc1Cl`, the Percent Effect was 3.06% in experiment [1] and -33.3% in experiment [2].

As for `O=C(c1ccc(Br)s1)N1CCN(Cc2ccc(OC(F)(F)F)cc2)CC1`, the results for the Percent Effect in experiment [1] and in experiment [2] were -3.13% and -21.7%, respectively.

Take `CC(C)N(Cc1nc2c(cnn2C)c(=O)[nH]1)c1ccccc1`: the Percent Effect in experiment [1] was -2.77%; in experiment [2], 3.48%.

On to `CN(Cc1nccn1CC(F)(F)F)C(=O)c1cccc(C#N)c1`, for which the Percent Effect in experiment [1] is 1.68%; in experiment [2] it was -1.08%.

On to `Cc1cc(C(=O)N2CCc3ncc(CN4CCOCC4)n3CC2)no1`, for which the results for the Percent Effect in experiment [1] and in experiment [2] were -4.02% and -7.88%, respectively.

With `COCc1cccc(NC(C)C(=O)N(C)Cc2cccc(F)c2)c1` (configuration not stated), the Percent Effect is -0.296% in experiment [1] and -8.46% in experiment [2].

Take `CCNC(=O)C1CCN(Cc2csc(-c3ccc(C)o3)n2)CC1`: the Percent Effect in experiment [1] is 6.68%; in experiment [2], -30.3%.

Turning to `O=C(CCc1ccc(O)cc1)N1CCC(Cc2ccc(CO)cc2)C1` (configuration not stated), the Percent Effect in experiment [1] was -0.39%; in experiment [2], -14.8%.

As for `Cn1ccnc1CN1CCN(CC(=O)NCC(F)(F)F)CC1`, the Percent Effect in experiment [1] worked out at 1.97%; in experiment [2] it was 18.6%.

With `CCCc1nc(CN2CCCC(Cn3cncn3)C2)no1` (configuration not stated), the Percent Effect in experiment [1] is -3.39%; in experiment [2], -26.6%.

As for `CCOC(=O)CCCNC(=O)CN1CCN(c2ncccn2)CC1`, the Percent Effect in experiment [1] was 6.48%; in experiment [2], -56.7%.

For the compound `O=C(c1cnccn1)N1CCN(Cc2ccncc2)c2ncccc2C1`, the Percent Effect in experiment [1] is 0.815%; in experiment [2], -1.31%.

With `O=C(NC1CC1)[C@H]1C[C@H]2OCC[C@H]2N(CC2CC2)C1`, the values for the Percent Effect in experiment [1] and in experiment [2] were 3.52% and -19.5%, respectively.

As for `CNC(=O)c1cc2c(nc1N(C)C)CCN(S(=O)(=O)C1CC1)CC2`, the Percent Effect is 0.364% in experiment [1] and -4.82% in experiment [2].

For `Cc1cc(C)n(CC2CN(CC(=O)Nc3c(C)n[nH]c3C)CCO2)n1` (configuration not stated), the Percent Effect was -0.486% in experiment [1] and 6.68% in experiment [2].

In the case of `NCC1CN(c2nc(-c3ccccc3)nc3c2CCNCC3)CCO1` (configuration not stated), the values for the Percent Effect in experiment [1] and in experiment [2] were -0.798% and -22.2%, respectively.

`Cc1ccc([C@@H]2CN(S(=O)(=O)C(C)C)C[C@H]2N(C)C)cc1`: the Percent Effect in experiment [1] amounted to 0.183%; in experiment [2], 12.9%.
